Inconclusive results are not listed. Entries that show only a call come without a potency. Calls of active or inactive are those of the source. Calls follow the shape of the dose curve; as a rule, active = well fitted inhibition curve with a large enough effect; inconclusive = small, poorly fitted or top-dose-only effect; inactive = no such curve, though single readings can be large or run the other way.
Assay: NS1 protein of Zika virus - qHTS assay to identify small molecule inhibitors in human HEK 293 cells (AID 1347053); also: nearly all actives have a fitted effect of over 55% in size
Settings: HEK293 ZIKV MR766 infection, NS1 TR-FRET, 24 h; series mostly up to 46.1 µM
Procedure, shortened: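 HEK 293 cells pretreated with compound for 1 h, then infected with ZIKV MR766 (MOI 0.5) for 24 h at 37 C. NS1 detected by TR-FRET with two anti-NS1 antibodies; normalized to uninfected (0%) and infected (100%) wells.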
With `COc1cc(C(O)CN)ccc1O` (stereo not drawn) the Potency was “inactive”. For `O=S(=O)(F)Cc1ccccc1`, the Potency was “inactive”. For `COc1ccc2c(c1)[C@]13CCCCC1C(C2)N(C)CC3` (stereo partly drawn), the Potency was “inactive”. In the case of `O=C(Oc1ccc([N+](=O)[O-])cc1)N1CCN(Cc2cccc(Oc3ccccc3)c2)CC1`, the Potency is reported as “inactive”. In the case of `CC1=C(O)C(=O)C=C2C1=CC=C1[C@@]2(C)CC[C@@]2(C)[C@@H]3C[C@](C)(C(=O)O)CC[C@]3(C)CC[C@]12C`, the Potency is reported as 2960 nM (active). With `CC=C(C)C(=O)O[C@H]1C(C)=C2[C@@H]3OC(=O)[C@@](C)(O)[C@@]3(O)[C@@H](OC(=O)CCC)C[C@](C)(OC(C)=O)[C@@H]2[C@@H]1OC(=O)CCCCCCC` the Potency was 332 nM (active). For `CC(C)(O)C=CC(=O)[C@](C)(O)[C@H]1[C@H](O)C[C@]2(C)[C@@H]3CC=C4[C@@H](C=C(O)C(=O)C4(C)C)[C@]3(C)C(=O)C[C@@]12C`, the Potency was 3320 nM (active). With `CCOC(=O)c1c(C(C#N)=CN)c2ccc(Cl)c(Cl)c2n1C` the Potency was “inactive”.
Potency is read from the fitted curve at half-maximal effect.
